Experiment [1] deals with Paired box protein Pax-6 (Homo sapiens) (UniProt P26367). Nature of the experiment: ATG_Pax6_CIS: Attagene CIS-FACTORIAL HepG2 Assay for human Paired Box 6 (PAX6) (AID 2282956). The settings on record: HepG2 CIS-FACTORIAL PAX6 reporter transcription, RNA readout; actives raise or lower the signal. The procedure, abridged:
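DMSO-referenced bidirectional fits of reporter mRNA fluorescence; HepG2 with transient cis-promoter MRTUs, 24 h post-dose, RT-PCR plus capillary electrophoresis detection.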

A short description of experiment [2]: ATG_PXRE_CIS: Attagene CIS-FACTORIAL HepG2 Assay for human Pregnane X Receptor Element (PXRE) (AID 2282957). The settings on record: HepG2 Attagene CIS-FACTORIAL PXRE reporter, mRNA; actives raise or lower the signal. In outline:
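Bidirectional activity, baselined to DMSO, derived from reporter mRNA fluorescence (RT-PCR plus capillary electrophoresis) in HepG2 cells bearing cis-promoter reporter units, 24 h exposure.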

Experiment [3] is described as follows: ATG_PPRE_CIS: Attagene CIS-FACTORIAL HepG2 Assay for human Peroxisome Proliferator-activated Response Element (PPRE) (AID 2282958). The settings on record: HepG2 PPRE cis-element reporter, Attagene transcription factor profiling; actives raise or lower the signal. In outline:
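Read-out: fluorescent reporter mRNA fragments resolved by capillary electrophoresis after RT-PCR. HepG2 cells carried transiently transfected PPRE-driven cis reporter constructs and were dosed for 24 h; gain or loss of signal fitted relative to DMSO.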

The nature of experiment [4]: ATG_RORE_CIS: Attagene CIS-FACTORIAL HepG2 Assay for human RAR-related Orphan Receptor Element (RORE) (AID 2282959). The settings on record: HepG2 Attagene cis-factorial RORE reporter, mRNA; actives raise or lower the signal. The procedure, abridged:
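Readout: fluorescent reporter mRNA by RT-PCR plus capillary electrophoresis, 24 h after dosing transfected HepG2 cells. Endogenous transcription factor activity on a cis promoter element is measured. Gain or loss of signal fitted against DMSO.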

A short description of experiment [5]: ATG_Sox_CIS: Attagene CIS-FACTORIAL HepG2 Assay for human SRY-box transcription factor (SOX) (AID 2282960). The settings on record: HepG2 Attagene cis-factorial SOX reporter, mRNA; actives raise or lower the signal. The procedure, abridged:
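Read-out: fluorescent RT-PCR products of SOX1-linked reporter transcripts resolved by capillary electrophoresis, fitted bidirectionally against DMSO. Transiently transfected HepG2 cells, 24 h after chemical exposure, endogenous transcription factor activity.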

Experiment [6] has as its target Transcription factor Sp1 (Homo sapiens) (UniProt P08047). Nature of the experiment: ATG_Sp1_CIS: Attagene CIS-FACTORIAL HepG2 Assay for human Specificity Protein 1 (Sp1) (AID 2282961). The settings on record: HepG2 Sp1 cis-reporter transcription, actives raise or lower the signal. The procedure, abridged:
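Read-out: fluorescence of 6-FAM-labeled, HpaI-digested RT-PCR products separated by capillary electrophoresis. HepG2 cells carried transfected cis-element reporter units and were exposed to chemicals for 24 h; gain or loss of signal fitted relative to DMSO.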

A short description of experiment [7]: ATG_SREBP_CIS: Attagene CIS-FACTORIAL HepG2 Assay for human Sterol Regulatory Element Binding (SREBP) (AID 2282962). The settings on record: HepG2 Attagene cis-factorial SREBP reporter, mRNA; actives raise or lower the signal. The procedure, abridged:
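In this cis-format assay, HepG2 liver cells express reporters controlled by promoter elements responsive to native transcription factors. Exposure lasts 24 h; reporter mRNA fluorescence from capillary electrophoresis gives the signal, fitted bidirectionally against DMSO.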

Experiment [8] addresses Signal transducer and activator of transcription 3 (Homo sapiens) (UniProt P40763). Nature of the experiment: ATG_STAT3_CIS: Attagene CIS-FACTORIAL HepG2 Assay for human Signal Transducer and Activator of Transcription 3 (STAT3) (AID 2282963). The settings on record: HepG2, Attagene cis-factorial STAT3 reporter transcription; actives raise or lower the signal. In outline: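 HepG2, MRTU-transfected, 24 h dosing. RNA → RT → PCR → FAM label → HpaI → CE. Bidirectional fit vs DMSO.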

Experiment [9] can be described thus: ATG_TA_CIS: Attagene CIS-FACTORIAL HepG2 Assay for human TA Basal Promoter (AID 2282964). The settings on record: HepG2 Attagene CIS-factorial TA basal promoter reporter; actives raise or lower the signal. The procedure, abridged: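 HepG2 cells transiently transfected with multiplexed cis-promoter reporter units, dosed 24 h. Reporter mRNA measured by RT-PCR, 6-FAM labelling, HpaI digestion and capillary electrophoresis; bidirectional fit versus DMSO baseline, serving as background control.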

Experiment [10] can be described thus: ATG_TCF_b_cat_CIS: Attagene CIS-FACTORIAL HepG2 Assay for human T-Cell-Factor with beta-catenin (TCF/b-cat) (AID 2282965). The settings on record: HepG2 TCF/beta-catenin cis-reporter transcription, actives raise or lower the signal. The procedure, abridged: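 HepG2 cells transiently transfected with multiple cis-promoter-regulated reporter transcription units, so endogenous transcription factor activity is measured. Reporter mRNA read 24 hours after dosing by RT-PCR, fluorescent labelling and capillary electrophoresis; bidirectional fitting against DMSO.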

Experiment [11] in a line: ATG_TAL_CIS: Attagene CIS-FACTORIAL HepG2 Assay for human TAL Basal Promoter (AID 2282966).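 Further: background control endpoint measuring basal TAL promoter reporter mRNA not a specific factor.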 The settings on record: HepG2 Attagene cis-factorial TAL promoter reporter; actives raise or lower the signal. In outline:
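Human hepatoma HepG2 cells, transfected with promoter-regulated reporter units, were treated 24 h. Reporter transcript levels, measured through RT-PCR and capillary electrophoresis, were fitted for gain or loss relative to DMSO.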

Experiment [12] is described as follows: ATG_TGFb_CIS: Attagene CIS-FACTORIAL HepG2 Assay for human Transforming Growth Factor (TGF) (AID 2282967). The settings on record: HepG2 Attagene CIS TGFb reporter, mRNA transcription; actives raise or lower the signal. In outline: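 HepG2 cells transiently transfected with cis-promoter-driven multiplexed reporter units; 24 h compound exposure. Reporter mRNA measured by RT-PCR, 6-FAM labeling, HpaI digestion and capillary electrophoresis; bidirectional fit versus DMSO baseline.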

Experiment [13] deals with Estrogen receptor (Homo sapiens) (UniProt P03372). In words: ATG_ERa_TRANS: Attagene TRANS-FACTORIAL HepG2 Assay for human Estrogen Receptor alpha (ERa) (AID 2282970; active means hit-call score of the fitted dose curve at least 0.9, where 1 is the maximum). The settings on record: HepG2 Attagene TRANS ERa GAL4 reporter, mRNA. In outline:
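Signal derives from fluorescence of labelled reporter PCR fragments separated by capillary electrophoresis. HepG2 cells transiently carrying multiple GAL4-UAS reporter units were treated 24 hours, and induction above DMSO baseline was fitted as activity.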

For experiment [14], the target named is X-box-binding protein 1 (Homo sapiens) (UniProt P17861). In words: ATG_Xbp1_CIS: Attagene CIS-FACTORIAL HepG2 Assay for human X-box Binding Protein 1 (XBP1) (AID 2282972). The settings on record: HepG2 XBP1 cis-element reporter, Attagene multiplex; actives raise or lower the signal. The procedure, abridged: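 Changes in reporter transcript abundance, read by RT-PCR and capillary electrophoresis, reflect endogenous transcription factor activity. Transfected HepG2 cells received compound for 24 hours; DMSO defined baseline for bidirectional analysis.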

In experiment [15] the target is Estrogen-related receptor gamma (Homo sapiens) (UniProt P62508). In words: ATG_ERRg_TRANS: Attagene TRANS-FACTORIAL HepG2 Assay for human Estrogen-Related Receptor gamma (ERRg) (AID 2282977; active means hit-call score of the fitted dose curve at least 0.9, where 1 is the maximum;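 further: hits increase reporter signal over DMSO so potencies reflect activators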). The settings on record: HepG2 Attagene TRANS reporter, ERRg transactivation. The procedure, abridged:
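Exogenous NR-Gal4 chimera activity measured as reporter transcript induction after 24 h in transiently transfected HepG2 cells. RNA reverse-transcribed, PCR-amplified, 6-FAM-labelled and resolved by capillary electrophoresis; increase over DMSO baseline.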

The nature of experiment [16]: ATG_VDRE_CIS: Attagene CIS-FACTORIAL HepG2 Assay for human Vitamin D Receptor Element (VDRE) (AID 2282968). The settings on record: HepG2 VDRE cis-reporter transcription, actives raise or lower the signal. In outline:
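Steps: transfect HepG2 with multiple reporter transcription units; dose chemicals 24 h; isolate RNA; RT-PCR; label with 6-FAM primer extension; HpaI digest; capillary electrophoresis. Curves fitted both directions against DMSO.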

A short description of experiment [17]: ATG_GAL4_TRANS: Attagene TRANS-FACTORIAL HepG2 Assay for GAL4 (Internal Marker) (AID 2282976; active means hit-call score of the fitted dose curve at least 0.9, where 1 is the maximum). The settings on record: HepG2 Attagene TRANS GAL4 internal marker reporter. In outline: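 Liver HepG2 line bearing multiplexed GAL4-UAS reporter constructs; 24 h chemical treatment. Transcripts were quantified as fluorescent fragments on capillary electrophoresis after RT-PCR and HpaI cut, with activity fitted upward from DMSO.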

Experiment [18] addresses Steroid hormone receptor ERR1 (Homo sapiens) (UniProt P11474). In words: ATG_ERRa_TRANS: Attagene TRANS-FACTORIAL HepG2 Assay for human Estrogen-Related Receptor alpha (ERRa) (AID 2282971; active means hit-call score of the fitted dose curve at least 0.9, where 1 is the maximum). The settings on record: HepG2 Attagene TRANS reporter, ERRa transactivation. In outline: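 Signal gain relative to DMSO for an ERRa-Gal4 chimeric receptor, read as reporter mRNA by RT-PCR/capillary electrophoresis. Human HepG2 liver cells, transient multiplex reporter transfection, 24 h chemical exposure.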

Experiment [19] is described as follows: ATG_M_19_TRANS: Attagene TRANS-FACTORIAL HepG2 Assay for M19 Transcription Factor (Internal Marker) (AID 2282974; active means hit-call score of the fitted dose curve at least 0.9, where 1 is the maximum). The settings on record: HepG2 Attagene TRANS-FACTORIAL M19 internal marker reporter. The procedure, abridged: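 24 h chemical exposure of transiently transfected HepG2 (MRTU library). RNA → oligo(dT) RT → PCR → 6-FAM labelling → HpaI cut → CE fluorescence. Positive-direction fit vs DMSO baseline; background internal-marker readout.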

SMILES strings stand for the structures. Inconclusive results are not listed. The source made the active and inactive calls. How the source made its calls, unless noted: active means hit-call score of the fitted dose curve at least 0.9, where 1 is the maximum; inactive means score below 0.9.

Estrogen-related receptor gamma (Homo sapiens), sequence (P62508 whole entry, looked up, the tested form may be a part): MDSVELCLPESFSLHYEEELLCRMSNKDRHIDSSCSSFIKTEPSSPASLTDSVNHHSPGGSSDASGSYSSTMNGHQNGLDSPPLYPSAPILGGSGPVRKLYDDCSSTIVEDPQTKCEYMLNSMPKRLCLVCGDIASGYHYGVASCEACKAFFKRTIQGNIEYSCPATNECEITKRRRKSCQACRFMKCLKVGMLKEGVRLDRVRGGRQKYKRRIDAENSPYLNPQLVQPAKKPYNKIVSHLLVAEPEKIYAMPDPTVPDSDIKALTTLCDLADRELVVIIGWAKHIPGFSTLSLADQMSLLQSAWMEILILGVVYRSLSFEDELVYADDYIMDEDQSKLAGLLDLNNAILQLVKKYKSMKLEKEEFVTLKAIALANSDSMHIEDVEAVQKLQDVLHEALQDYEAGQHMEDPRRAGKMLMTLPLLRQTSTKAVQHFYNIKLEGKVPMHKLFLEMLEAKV
Paired box protein Pax-6 (Homo sapiens), sequence (P26367 whole entry, looked up): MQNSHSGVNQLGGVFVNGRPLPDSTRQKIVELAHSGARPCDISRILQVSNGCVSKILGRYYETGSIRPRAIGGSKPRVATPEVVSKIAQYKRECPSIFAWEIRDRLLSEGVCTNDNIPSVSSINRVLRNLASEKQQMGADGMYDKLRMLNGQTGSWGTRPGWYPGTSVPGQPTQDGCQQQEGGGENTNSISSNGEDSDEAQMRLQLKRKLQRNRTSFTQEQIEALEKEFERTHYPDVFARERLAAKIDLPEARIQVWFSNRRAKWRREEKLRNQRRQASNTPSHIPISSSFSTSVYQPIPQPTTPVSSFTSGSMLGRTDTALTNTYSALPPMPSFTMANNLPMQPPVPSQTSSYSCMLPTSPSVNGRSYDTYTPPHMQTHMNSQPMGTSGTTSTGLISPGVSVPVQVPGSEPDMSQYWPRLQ
Transcription factor Sp1 (Homo sapiens), sequence (P08047 whole entry, looked up): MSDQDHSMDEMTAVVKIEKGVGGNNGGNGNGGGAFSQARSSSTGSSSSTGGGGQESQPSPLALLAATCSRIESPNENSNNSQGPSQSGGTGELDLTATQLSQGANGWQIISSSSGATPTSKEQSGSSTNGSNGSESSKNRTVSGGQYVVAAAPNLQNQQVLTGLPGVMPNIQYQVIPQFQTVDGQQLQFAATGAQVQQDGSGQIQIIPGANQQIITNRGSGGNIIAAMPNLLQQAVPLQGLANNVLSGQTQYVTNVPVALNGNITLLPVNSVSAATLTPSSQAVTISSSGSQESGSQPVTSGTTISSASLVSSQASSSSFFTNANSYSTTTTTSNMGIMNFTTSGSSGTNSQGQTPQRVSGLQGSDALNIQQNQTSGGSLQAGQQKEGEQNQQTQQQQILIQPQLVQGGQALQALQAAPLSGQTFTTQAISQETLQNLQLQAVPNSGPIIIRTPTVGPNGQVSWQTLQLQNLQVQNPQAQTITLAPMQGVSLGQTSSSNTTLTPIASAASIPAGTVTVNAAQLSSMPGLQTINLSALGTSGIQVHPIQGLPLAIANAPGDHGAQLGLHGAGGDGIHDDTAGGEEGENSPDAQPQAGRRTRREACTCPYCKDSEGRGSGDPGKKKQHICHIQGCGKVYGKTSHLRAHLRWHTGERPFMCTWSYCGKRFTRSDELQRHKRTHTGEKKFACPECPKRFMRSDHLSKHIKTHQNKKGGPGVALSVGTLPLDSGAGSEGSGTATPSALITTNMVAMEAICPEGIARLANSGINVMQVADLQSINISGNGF
Signal transducer and activator of transcription 3 (Homo sapiens), sequence (P40763 whole entry, looked up): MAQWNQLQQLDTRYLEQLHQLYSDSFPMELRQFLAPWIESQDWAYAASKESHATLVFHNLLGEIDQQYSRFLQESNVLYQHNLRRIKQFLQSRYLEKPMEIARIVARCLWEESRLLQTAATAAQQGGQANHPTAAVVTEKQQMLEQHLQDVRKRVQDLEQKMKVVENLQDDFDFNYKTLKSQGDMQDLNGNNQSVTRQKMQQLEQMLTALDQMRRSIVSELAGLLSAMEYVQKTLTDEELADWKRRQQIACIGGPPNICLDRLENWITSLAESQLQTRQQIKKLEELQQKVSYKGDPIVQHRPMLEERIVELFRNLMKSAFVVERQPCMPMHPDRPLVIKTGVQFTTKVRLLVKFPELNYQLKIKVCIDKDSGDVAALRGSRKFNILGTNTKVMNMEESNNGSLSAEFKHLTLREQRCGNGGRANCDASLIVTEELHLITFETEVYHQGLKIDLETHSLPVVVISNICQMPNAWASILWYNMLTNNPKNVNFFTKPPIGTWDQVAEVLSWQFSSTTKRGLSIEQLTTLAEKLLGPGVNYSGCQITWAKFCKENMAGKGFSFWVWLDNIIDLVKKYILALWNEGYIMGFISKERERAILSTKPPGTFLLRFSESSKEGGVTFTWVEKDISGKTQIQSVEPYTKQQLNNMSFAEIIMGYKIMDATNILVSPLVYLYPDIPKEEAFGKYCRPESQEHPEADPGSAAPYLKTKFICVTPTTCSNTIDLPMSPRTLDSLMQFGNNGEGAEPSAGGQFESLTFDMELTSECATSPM
X-box-binding protein 1 (Homo sapiens), sequence (P17861 whole entry, looked up): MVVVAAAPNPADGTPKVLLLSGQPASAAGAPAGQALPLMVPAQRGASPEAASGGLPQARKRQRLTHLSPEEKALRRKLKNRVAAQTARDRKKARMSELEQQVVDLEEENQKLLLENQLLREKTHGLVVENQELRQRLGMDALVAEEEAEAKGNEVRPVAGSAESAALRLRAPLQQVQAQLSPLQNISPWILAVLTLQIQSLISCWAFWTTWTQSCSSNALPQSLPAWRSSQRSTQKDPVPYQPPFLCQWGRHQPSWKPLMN
Estrogen receptor (Homo sapiens), sequence (P03372 whole entry, looked up, the tested form may be a part): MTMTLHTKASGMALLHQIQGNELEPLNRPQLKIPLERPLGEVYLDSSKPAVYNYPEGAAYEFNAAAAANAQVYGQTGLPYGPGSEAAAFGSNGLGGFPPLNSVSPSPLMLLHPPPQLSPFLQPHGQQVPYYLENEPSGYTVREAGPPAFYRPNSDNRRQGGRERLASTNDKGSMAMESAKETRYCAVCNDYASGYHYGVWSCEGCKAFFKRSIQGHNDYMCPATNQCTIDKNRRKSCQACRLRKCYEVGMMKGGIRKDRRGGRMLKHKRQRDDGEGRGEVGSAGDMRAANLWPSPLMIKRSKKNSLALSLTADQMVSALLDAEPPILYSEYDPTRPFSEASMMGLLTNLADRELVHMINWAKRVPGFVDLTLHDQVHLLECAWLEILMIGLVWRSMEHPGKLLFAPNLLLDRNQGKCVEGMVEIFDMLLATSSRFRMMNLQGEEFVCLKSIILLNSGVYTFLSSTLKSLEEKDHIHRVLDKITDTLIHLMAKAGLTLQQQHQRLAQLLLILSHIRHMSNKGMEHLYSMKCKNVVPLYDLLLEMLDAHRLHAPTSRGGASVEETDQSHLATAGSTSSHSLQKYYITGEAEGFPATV
Steroid hormone receptor ERR1 (Homo sapiens), sequence (P11474 whole entry, looked up, the tested form may be a part): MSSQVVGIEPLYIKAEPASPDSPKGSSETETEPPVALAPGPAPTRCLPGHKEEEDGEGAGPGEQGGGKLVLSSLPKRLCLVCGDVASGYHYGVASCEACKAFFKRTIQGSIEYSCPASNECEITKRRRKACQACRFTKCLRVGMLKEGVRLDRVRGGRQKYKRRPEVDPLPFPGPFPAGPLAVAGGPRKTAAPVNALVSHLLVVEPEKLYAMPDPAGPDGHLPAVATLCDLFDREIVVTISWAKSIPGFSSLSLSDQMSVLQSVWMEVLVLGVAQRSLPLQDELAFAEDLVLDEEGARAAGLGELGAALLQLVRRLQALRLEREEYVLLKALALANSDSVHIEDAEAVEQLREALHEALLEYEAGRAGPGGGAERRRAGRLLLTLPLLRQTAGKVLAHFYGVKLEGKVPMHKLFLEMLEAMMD

The AC50 is the concentration at which the activity in the assay is half-maximal. On to `O=C(C=Cc1ccccc1)OCc1ccccc1`, for which the compound was classed as inactive in experiment [1], in experiment [3], in experiment [4], in experiment [5], in experiment [6] and in experiment [7]. Further, the result in [8], in [9], in [10], in experiment [11], in [12] and in [13] was inactive. Besides, in [14], the compound was classed as inactive. In experiment [2], the half-maximal activity concentration (AC50) was 13.2 µM (active).

In the case of `CCN(CCC#N)c1ccc(N=Nc2c(Cl)cc([N+](=O)[O-])cc2Cl)cc1`, the compound was called inactive in experiment [1], in experiment [3], in experiment [4], in [5], in experiment [6] and in experiment [7]. In addition, the result in experiment [8], in experiment [9], in experiment [10], in experiment [11], in experiment [12] and in experiment [14] was inactive. The compound was classed as inactive in experiment [15]. The AC50 in experiment [2] was 1.67 µM (active); in [13], 4.92 µM (active).

On to `CC=CC(F)(F)C(F)(F)C(F)(F)F`, for which the outcome in experiment [1], in experiment [2], in [3], in experiment [4], in experiment [5] and in [6] was inactive. For the same compound, the result in experiment [7], in [8], in experiment [9], in experiment [10], in experiment [11] and in experiment [16] was inactive. The outcome in [14], in [17] and in experiment [15] was inactive.

As for `O=C1C=CC(=O)O1`, the compound was called inactive in [1], in experiment [2], in experiment [3], in experiment [4], in experiment [5] and in experiment [6]. Besides, the result in [7], in experiment [8], in [9], in [10], in [12] and in experiment [16] was inactive. The outcome in [14] was inactive.

For `C=CC(C)(C)C`, the compound was classed as inactive in [1], in [2], in [3], in [4], in experiment [5] and in experiment [6]. The compound was classed as inactive in experiment [7], in experiment [8], in experiment [9], in experiment [10], in experiment [11] and in experiment [12]. For the same compound, the call in [18], in [14], in experiment [19], in experiment [17] and in [15] was inactive.

These data come from PubChem BioAssay (EPA / NIEHS).
